The source of these data is the supplement of paper PMC10849652.

About 7,900 targets were measured; listed, in parts, are those with a hit and a random draw of the rest. About 0.6% of all pairs of compound and target were hits. A number with no mark means an inactive call.

Sequence of UniProt Q92851 (Q92851 whole entry, looked up): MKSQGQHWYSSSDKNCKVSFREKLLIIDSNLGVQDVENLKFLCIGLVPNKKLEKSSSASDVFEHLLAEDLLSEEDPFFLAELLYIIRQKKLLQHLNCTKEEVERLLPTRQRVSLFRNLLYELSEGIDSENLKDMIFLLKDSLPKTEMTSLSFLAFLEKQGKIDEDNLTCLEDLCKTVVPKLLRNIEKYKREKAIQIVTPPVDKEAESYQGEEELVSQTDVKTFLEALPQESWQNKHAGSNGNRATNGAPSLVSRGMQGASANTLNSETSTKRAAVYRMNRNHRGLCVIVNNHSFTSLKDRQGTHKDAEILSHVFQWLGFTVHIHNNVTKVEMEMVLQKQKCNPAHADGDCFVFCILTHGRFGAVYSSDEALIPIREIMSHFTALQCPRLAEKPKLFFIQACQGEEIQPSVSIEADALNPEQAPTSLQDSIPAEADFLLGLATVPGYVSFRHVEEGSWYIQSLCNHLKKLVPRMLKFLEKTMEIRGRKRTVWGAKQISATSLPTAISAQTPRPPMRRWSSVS
Sequence of UniProt Q9Y3X0 (Q9Y3X0 whole entry, looked up): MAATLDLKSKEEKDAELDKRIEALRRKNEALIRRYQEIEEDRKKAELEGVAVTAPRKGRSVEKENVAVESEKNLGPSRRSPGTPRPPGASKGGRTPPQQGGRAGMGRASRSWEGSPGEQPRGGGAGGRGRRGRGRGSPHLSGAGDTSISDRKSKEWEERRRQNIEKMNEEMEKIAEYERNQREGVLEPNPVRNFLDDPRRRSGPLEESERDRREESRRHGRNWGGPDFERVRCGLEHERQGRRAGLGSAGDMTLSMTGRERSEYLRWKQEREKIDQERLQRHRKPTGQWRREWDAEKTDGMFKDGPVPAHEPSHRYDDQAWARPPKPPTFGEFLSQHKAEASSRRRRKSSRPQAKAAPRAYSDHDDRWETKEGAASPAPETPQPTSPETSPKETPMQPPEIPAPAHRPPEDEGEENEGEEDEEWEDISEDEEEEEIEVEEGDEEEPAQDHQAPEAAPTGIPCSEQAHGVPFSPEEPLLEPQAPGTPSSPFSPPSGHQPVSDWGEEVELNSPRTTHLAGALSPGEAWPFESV
Sequence of UniProt Q9Y5P4 (Q9Y5P4 whole entry, looked up): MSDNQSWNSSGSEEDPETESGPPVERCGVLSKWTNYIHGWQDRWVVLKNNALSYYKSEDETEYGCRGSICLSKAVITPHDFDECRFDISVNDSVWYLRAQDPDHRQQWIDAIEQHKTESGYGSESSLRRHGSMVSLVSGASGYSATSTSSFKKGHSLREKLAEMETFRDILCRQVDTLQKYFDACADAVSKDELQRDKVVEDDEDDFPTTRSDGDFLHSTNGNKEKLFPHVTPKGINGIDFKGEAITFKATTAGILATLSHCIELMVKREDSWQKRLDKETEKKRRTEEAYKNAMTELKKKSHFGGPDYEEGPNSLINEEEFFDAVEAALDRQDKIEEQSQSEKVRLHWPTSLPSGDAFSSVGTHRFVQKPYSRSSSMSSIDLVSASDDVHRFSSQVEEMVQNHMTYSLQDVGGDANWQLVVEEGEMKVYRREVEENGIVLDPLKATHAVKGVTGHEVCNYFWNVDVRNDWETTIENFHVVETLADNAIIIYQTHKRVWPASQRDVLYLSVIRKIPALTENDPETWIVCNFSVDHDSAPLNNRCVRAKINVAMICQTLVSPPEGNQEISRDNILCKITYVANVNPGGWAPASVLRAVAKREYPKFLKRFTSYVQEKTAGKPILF
Sequence of UniProt P21964 (P21964 whole entry, looked up): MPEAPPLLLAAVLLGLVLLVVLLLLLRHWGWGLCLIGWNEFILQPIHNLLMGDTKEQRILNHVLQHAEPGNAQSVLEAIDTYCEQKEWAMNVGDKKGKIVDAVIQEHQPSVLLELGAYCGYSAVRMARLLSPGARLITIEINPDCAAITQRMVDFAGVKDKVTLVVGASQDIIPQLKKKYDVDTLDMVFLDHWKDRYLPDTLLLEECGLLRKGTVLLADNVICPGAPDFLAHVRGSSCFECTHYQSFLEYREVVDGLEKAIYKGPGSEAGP
Sequence of UniProt P14635 (P14635 whole entry, looked up): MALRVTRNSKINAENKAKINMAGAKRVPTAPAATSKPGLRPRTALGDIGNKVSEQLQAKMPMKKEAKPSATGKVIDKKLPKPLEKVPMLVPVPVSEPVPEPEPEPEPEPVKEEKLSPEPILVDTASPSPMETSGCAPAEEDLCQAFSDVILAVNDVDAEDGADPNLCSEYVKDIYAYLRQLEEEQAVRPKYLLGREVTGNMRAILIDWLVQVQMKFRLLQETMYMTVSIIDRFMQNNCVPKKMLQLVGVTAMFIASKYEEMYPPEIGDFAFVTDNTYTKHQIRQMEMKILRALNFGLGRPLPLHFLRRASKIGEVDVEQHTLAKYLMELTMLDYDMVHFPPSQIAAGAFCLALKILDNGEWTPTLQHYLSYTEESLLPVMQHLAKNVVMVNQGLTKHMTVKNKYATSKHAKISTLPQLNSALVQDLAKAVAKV
Sequence of UniProt P68400 (P68400 whole entry, looked up): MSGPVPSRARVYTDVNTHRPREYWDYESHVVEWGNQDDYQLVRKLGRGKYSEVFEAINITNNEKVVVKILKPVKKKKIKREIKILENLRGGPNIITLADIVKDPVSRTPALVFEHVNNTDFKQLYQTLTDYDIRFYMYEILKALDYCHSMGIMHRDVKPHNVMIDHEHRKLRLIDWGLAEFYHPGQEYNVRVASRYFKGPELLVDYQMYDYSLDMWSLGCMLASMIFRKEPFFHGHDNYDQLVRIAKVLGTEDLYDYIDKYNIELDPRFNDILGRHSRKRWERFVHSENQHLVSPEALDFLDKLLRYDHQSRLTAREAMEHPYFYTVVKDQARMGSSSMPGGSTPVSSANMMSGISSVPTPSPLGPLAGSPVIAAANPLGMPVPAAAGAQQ
Sequence of UniProt Q5T6V5 (Q5T6V5 whole entry, looked up): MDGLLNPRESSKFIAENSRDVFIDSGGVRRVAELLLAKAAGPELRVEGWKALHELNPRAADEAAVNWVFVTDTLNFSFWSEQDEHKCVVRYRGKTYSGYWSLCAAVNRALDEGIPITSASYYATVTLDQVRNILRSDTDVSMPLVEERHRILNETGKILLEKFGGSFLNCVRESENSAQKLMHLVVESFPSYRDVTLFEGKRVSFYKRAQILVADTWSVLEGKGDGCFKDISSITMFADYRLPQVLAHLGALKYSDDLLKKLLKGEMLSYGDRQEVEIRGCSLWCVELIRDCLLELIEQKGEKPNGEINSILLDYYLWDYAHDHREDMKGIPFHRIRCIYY
Sequence of UniProt Q13137 (Q13137 whole entry, looked up): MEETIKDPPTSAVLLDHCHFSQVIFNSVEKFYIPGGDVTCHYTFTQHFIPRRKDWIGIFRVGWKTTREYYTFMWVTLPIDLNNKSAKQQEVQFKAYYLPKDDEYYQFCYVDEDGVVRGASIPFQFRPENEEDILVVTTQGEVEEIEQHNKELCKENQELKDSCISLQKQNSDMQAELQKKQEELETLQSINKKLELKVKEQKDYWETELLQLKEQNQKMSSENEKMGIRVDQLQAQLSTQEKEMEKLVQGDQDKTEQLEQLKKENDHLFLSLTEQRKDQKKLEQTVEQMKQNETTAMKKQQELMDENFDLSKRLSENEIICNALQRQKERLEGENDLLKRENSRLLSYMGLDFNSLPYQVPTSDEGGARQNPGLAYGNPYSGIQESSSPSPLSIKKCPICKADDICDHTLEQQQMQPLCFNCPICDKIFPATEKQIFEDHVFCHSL
Sequence of UniProt Q96RR4 (Q96RR4 whole entry, looked up): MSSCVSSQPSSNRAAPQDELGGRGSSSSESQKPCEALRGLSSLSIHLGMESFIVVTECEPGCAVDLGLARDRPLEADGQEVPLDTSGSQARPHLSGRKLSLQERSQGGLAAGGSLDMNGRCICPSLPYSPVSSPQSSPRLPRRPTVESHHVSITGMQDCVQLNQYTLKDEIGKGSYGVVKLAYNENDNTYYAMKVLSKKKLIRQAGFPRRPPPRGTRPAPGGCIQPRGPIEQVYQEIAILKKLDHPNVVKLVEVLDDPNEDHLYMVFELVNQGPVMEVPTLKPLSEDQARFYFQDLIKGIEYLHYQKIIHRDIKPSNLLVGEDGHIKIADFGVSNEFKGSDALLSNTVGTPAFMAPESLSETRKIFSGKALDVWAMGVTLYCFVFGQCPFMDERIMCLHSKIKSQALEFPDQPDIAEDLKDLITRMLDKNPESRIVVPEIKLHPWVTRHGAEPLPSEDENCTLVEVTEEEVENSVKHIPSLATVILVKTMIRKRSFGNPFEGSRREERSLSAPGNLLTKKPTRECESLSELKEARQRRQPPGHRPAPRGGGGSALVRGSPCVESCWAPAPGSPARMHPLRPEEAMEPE
Sequence of UniProt O75909 (O75909 whole entry, looked up): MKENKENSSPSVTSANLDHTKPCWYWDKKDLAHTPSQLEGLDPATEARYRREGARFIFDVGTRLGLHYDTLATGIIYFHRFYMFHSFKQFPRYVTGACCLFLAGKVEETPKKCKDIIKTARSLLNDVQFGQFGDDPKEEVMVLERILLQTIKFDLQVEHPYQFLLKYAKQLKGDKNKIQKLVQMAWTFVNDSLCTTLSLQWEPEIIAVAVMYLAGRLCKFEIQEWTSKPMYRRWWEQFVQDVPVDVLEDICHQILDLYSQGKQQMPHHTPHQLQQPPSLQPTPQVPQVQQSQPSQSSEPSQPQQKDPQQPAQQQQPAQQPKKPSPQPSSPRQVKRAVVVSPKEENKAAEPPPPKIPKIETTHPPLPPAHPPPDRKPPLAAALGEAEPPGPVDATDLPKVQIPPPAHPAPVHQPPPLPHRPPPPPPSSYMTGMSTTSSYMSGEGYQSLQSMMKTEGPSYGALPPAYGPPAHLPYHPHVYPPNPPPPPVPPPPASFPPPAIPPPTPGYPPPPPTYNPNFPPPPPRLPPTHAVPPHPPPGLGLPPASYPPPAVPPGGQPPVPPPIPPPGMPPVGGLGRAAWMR
Sequence of UniProt Q96CF2 (Q96CF2 whole entry, looked up): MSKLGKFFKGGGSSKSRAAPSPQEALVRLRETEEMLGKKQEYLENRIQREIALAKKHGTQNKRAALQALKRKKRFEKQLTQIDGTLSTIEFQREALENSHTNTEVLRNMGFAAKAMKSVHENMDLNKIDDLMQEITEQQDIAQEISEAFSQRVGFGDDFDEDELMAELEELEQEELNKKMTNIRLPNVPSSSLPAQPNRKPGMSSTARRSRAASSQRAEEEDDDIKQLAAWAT

Compound in one test: Cc1cc(Nc2cc(CN3CCOCC3)c3nc(C)c(Cc4ccc(Cl)cc4F)n3n2)n[nH]1 [gandotinib]
Kind of test: log2 fold change, soluble protein after heating vs DMSO (PISA); higher = thermal stabilisation; K562 cells, 10 uM, 30 min; active = over 0.2 and 3.5 SD of the protein, either way, in both replicates (recomputed). The procedure, abridged:
(§1)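 Values are thermal stability changes relative to control samples and are taken from duplicates. They are stated as log2 fold changes. Before quantification by TMTpro 16plex LC-MS/MS with equalised channel sums, K562 cells at 2×10^6 cells/mL were treated with 10 μM compound for 30 min, heated in aliquots for 3 min across 48°C-58°C, pooled, extracted in PBS with 0.5% NP-40 at 4°C, and centrifuged at 21,000xg for 90 min to give the soluble supernatant.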
Take CALCOCO2 isoform 4 (UniProt Q13137): the log2 fold change is 0.071.

Consider CASP10 isoform 4 (UniProt Q92851), for which the log2 fold change was -0.128.

Turning to C9orf72 (UniProt Q96LT7), the log2 fold change is -0.313 (active).

With CSNK2A1 (UniProt P68400), the log2 fold change was 0.043.

CCNB1 (UniProt P14635): the log2 fold change is -0.004.

Take CHCHD1 (UniProt Q96BP2): the log2 fold change is -0.085.

With CERT isoform 3 (UniProt Q9Y5P4), the log2 fold change was 0.209.

With CCDC9 (UniProt Q9Y3X0), the log2 fold change was 0.194.

For CAMKK2 (UniProt Q96RR4), the log2 fold change was -0.221.

COMT (UniProt P21964): the log2 fold change is 0.031.

With CCNK isoform 4 (UniProt O75909), the log2 fold change is 0.324 (active).

CDC42BPA isoform 6 (UniProt Q5VT25): the log2 fold change is -0.148.

As to C9orf64 (UniProt Q5T6V5), the log2 fold change was -0.128.

Compound in a further test: Cc1cc(Nc2cc(N3CCN(C)CC3)nc(Sc3ccc(NC(=O)C4CC4)cc3)n2)n[nH]1 [tozasertib]
Described as above. An outline of the steps:
as §1
Turning to CHP1 (UniProt Q99653), the log2 fold change is 0.075.

As for CES2 isoform 4 (UniProt O00748), the log2 fold change was -0.093.

CPT2 (UniProt P23786): the log2 fold change is -0.049.

As for CNN2 (UniProt Q99439), the log2 fold change was 0.092.

In the case of CBX5 (UniProt P45973), the log2 fold change was -0.01.

Consider CNOT4 isoform 6 (UniProt O95628), for which the log2 fold change was -0.009.

Take CD55 isoform 7 (UniProt P08174): the log2 fold change was 0.067.

As to CPT1A (UniProt P50416), the log2 fold change was 0.161.

Turning to CD81 (UniProt P60033), the log2 fold change is -0.007.

With CRK (UniProt P46108), the log2 fold change is -0.254.

As to CSK (UniProt P41240), the log2 fold change is 0.026.

Consider CELF2 isoform 3 (UniProt O95319), for which the log2 fold change was -0.054.

As for CDK5RAP3 isoform 4 (UniProt Q96JB5), the log2 fold change is 0.015.

For CSNK2A2 (UniProt P19784), the log2 fold change is -0.029.

Regarding CCZ1 (UniProt P86791), the log2 fold change was -0.039.

With CBR1 (UniProt P16152), the log2 fold change was -0.025.

For CHAMP1 (UniProt Q96JM3), the log2 fold change is 0.045.

CHMP4C (UniProt Q96CF2): the log2 fold change is -0.024.

In the case of CBS (UniProt P35520), the log2 fold change is -0.032.

As for COX15 (UniProt Q7KZN9), the log2 fold change was -0.029.

As to CDAN1 (UniProt Q8IWY9), the log2 fold change is -0.098.

CDC26 (UniProt Q8NHZ8): the log2 fold change is 0.096.

As to COPS3 (UniProt Q9UNS2), the log2 fold change is 0.

CALCOCO2 isoform 4 (UniProt Q13137): the log2 fold change was 0.115.

For CASP10 isoform 4 (UniProt Q92851), the log2 fold change is 0.177.

With C9orf72 (UniProt Q96LT7), the log2 fold change is -0.019.

For CSNK2A1 (UniProt P68400), the log2 fold change was -0.004.

For the target CCNB1 (UniProt P14635), the log2 fold change is -0.042.

As to CHCHD1 (UniProt Q96BP2), the log2 fold change was -0.045.

For CERT isoform 3 (UniProt Q9Y5P4), the log2 fold change is 0.068.

With CCDC9 (UniProt Q9Y3X0), the log2 fold change was -0.083.

As for CAMKK2 (UniProt Q96RR4), the log2 fold change was 0.15.

Consider COMT (UniProt P21964), for which the log2 fold change is -0.028.

Take CCNK isoform 4 (UniProt O75909): the log2 fold change was 0.157.

For the target CDC42BPA isoform 6 (UniProt Q5VT25), the log2 fold change is -0.048.

In the case of C9orf64 (UniProt Q5T6V5), the log2 fold change is -0.012.

Compound in a further test: Cc1cc(SCc2sc(-c3ccc(C(F)(F)F)cc3)nc2C)ccc1OCC(=O)O
Described as above. An outline of the steps: as §1
For CHP1 (UniProt Q99653), the log2 fold change was -0.026.

CES2 isoform 4 (UniProt O00748): the log2 fold change is -0.188.

In the case of CPT2 (UniProt P23786), the log2 fold change was 1.04 (active).

For the target CNN2 (UniProt Q99439), the log2 fold change is 0.012.

For the target CBX5 (UniProt P45973), the log2 fold change was 0.059.

As to CNOT4 isoform 6 (UniProt O95628), the log2 fold change was 0.014.

Turning to CD55 isoform 7 (UniProt P08174), the log2 fold change is -0.031.

In the case of CPT1A (UniProt P50416), the log2 fold change is 0.079.

For the target CD81 (UniProt P60033), the log2 fold change was -0.084.

For the target CRK (UniProt P46108), the log2 fold change is 0.058.

With CSK (UniProt P41240), the log2 fold change was 0.046.

Regarding CELF2 isoform 3 (UniProt O95319), the log2 fold change is 0.102.

For the target CDK5RAP3 isoform 4 (UniProt Q96JB5), the log2 fold change is 0.016.

For CSNK2A2 (UniProt P19784), the log2 fold change is 0.013.

On to CCZ1 (UniProt P86791), for which the log2 fold change is 0.006.

CBR1 (UniProt P16152): the log2 fold change is -0.024.

Turning to CHAMP1 (UniProt Q96JM3), the log2 fold change is -0.049.

Take CHMP4C (UniProt Q96CF2): the log2 fold change was 0.03.

For CBS (UniProt P35520), the log2 fold change is -0.031.

For the target COX15 (UniProt Q7KZN9), the log2 fold change is -0.033.

Consider CDAN1 (UniProt Q8IWY9), for which the log2 fold change was 0.008.

Turning to CDC26 (UniProt Q8NHZ8), the log2 fold change was -0.021.

On to COPS3 (UniProt Q9UNS2), for which the log2 fold change is -0.006.

Consider CALCOCO2 isoform 4 (UniProt Q13137), for which the log2 fold change was -0.037.

Regarding CASP10 isoform 4 (UniProt Q92851), the log2 fold change was 0.201.

With C9orf72 (UniProt Q96LT7), the log2 fold change is 0.057.

Take CSNK2A1 (UniProt P68400): the log2 fold change is 0.005.

With CCNB1 (UniProt P14635), the log2 fold change was -0.025.

As to CHCHD1 (UniProt Q96BP2), the log2 fold change is 0.036.

For CERT isoform 3 (UniProt Q9Y5P4), the log2 fold change is -0.047.

In the case of CCDC9 (UniProt Q9Y3X0), the log2 fold change was -0.012.

For the target CAMKK2 (UniProt Q96RR4), the log2 fold change is 0.

For the target COMT (UniProt P21964), the log2 fold change was 0.02.

In the case of CCNK isoform 4 (UniProt O75909), the log2 fold change was 0.016.

Consider CDC42BPA isoform 6 (UniProt Q5VT25), for which the log2 fold change was 0.002.

Consider C9orf64 (UniProt Q5T6V5), for which the log2 fold change was 0.097.
